# Reference: PubChem BioAssay AID2315 (National Center for Advancing Translational Sciences (NCATS), 2010)
# The whole screen tested about 290,000 compounds, of which about 27,000 (9.3%) were called active. This excerpt belongs to a sample that is enriched for actives. Unmarked numbers belong to inactive results. Cut-off read from the data, not from the text of the source: active = inhibition mostly above about 28% (no sharp cut-off); inactive = mostly below about 43%.
# Experiment: A qHTS for Small Molecule Inhibitors of Shiga Toxin; note: 0% is about no effect
# Settings: Vero cells, Shiga toxin protein synthesis inhibition reporter; at 38.7 µM, active compounds read high
row,Structure (SMILES),inhibition
1,CC(C(=O)N=Nc1c(O)n(C)c2ccc(Br)cc12)n1cnc2ccccc2c1=O (stereo not drawn),-6.1%
2,O=C(Cn1c(-c2cncs2)nc2ccccc21)NC1CCCC1,-2.75%
3,Cc1c(C(=O)N2CCCC2)c(S(=O)(=O)NCC(C)c2ccccc2)c(C)n1C (stereo not drawn),-3.94%
4,CCOCCCNC(=O)C1(O)c2cc(Br)ccc2NC(=O)N1c1ccc(C)c(C)c1 (stereo not drawn),-7.51%
5,C=CCOc1ccc(C(=O)Nc2ccccc2C(=O)N2CCCC2)cc1,13.9%
6,CCN(c1ccccc1)S(=O)(=O)c1ccc(NC(=O)C(C)(C)C)cc1,3.09%
7,Cn1c(CCN2CCCC2)nc2cc(NS(=O)(=O)c3ccccc3)ccc21,0.447%
8,CN(C(=O)COc1ncnc2c1cnn2-c1ccccc1)C1CCCCC1,20.6%
9,c1ccc(CN=C2Nc3ccccc3CS2)nc1,59.8% (active)
10,COc1cccc(N(CC(=O)N2CCc3ccccc3C2)S(C)(=O)=O)c1,-19.6%
11,CCN(C(=O)CSc1ncn[nH]1)c1cccc2ccccc12,9.31%
12,Cc1nn(-c2ccccc2)c(Cl)c1/C=C/C(=O)c1ccc(O)cc1,37.6%
13,O=C(O)CCCCCCCCc1cn(CN2C(=O)c3ccccc3C2=O)nn1,-8.38%
14,O=C1/C(=C/c2ccc(F)cc2)SC(=S)N1CCCC(=O)N1CCCCC1CCO (stereo not drawn),-4.46%
15,S=C(NCCc1ccccc1)NCC1CCCO1 (stereo not drawn),0% (active)
16,COc1ccc(N2CCN(C(=O)[C@@H](NC(=O)c3cc(OC)cc(OC)c3)C(C)C)CC2)cc1,2.67%
17,O=C(NCCc1cccc(F)c1)C1CCCN(c2nc3ccccc3s2)C1 (stereo not drawn),-11.7%
18,O=C(Nc1cccc(Cl)c1)C1CCCN(c2cnccn2)C1 (stereo not drawn),-10.4%
19,Cc1ccc(OC(=O)c2c(C)nn(-c3ccccc3)c2C)cc1,66.5% (active)
20,COc1cc(/C=C/C(=O)O)cc(S(=O)(=O)Nc2ccccc2C(=O)NCCc2ccccc2)c1OC,55.3%
21,Cc1ccc(CS(=O)(=O)CCC(=O)NCc2ccc(F)cc2)cc1,-8.45%
22,Oc1ccc(-c2nncn2-c2ccccc2)cc1,-7.57%
23,COc1cc(SC)ccc1C(=O)Nc1cc(C)ccn1,71.5% (active)
24,CC(C)[C@@H]1COC(c2cccc(C3=N[C@H](C(C)C)CO3)c2)=N1,46.5% (active)
25,CN(C)c1ccc(N/C=C/C(=O)C(F)(F)F)cc1,71.1%
26,CC(=O)Nc1ccc(NC(=O)CSc2ncnc3c2cnn3Cc2ccccc2)cc1,3.21%

row,Structure (SMILES),inhibition
1,COc1cccc(N(CC(=O)NC2CCCC2)C(=O)Cn2nnc(-c3ccc(C)o3)n2)c1,5.05%
2,OCCNCCCCOc1ccccc1F,-2.38%
3,O=C(Nc1ccc(Oc2ccccc2)cc1)c1ccco1,169% (active)
4,O=C(O)c1ccccc1CSc1nc2ccccc2s1,70.7% (active)
5,O=C(Nc1ccc2c(c1)OCO2)C1CC(c2c(F)cccc2Cl)=NO1 (stereo not drawn),72.1% (active)
6,COc1ccc(Nc2nc(-c3cccnc3)nc3ccccc23)cn1,-3.47%
7,COc1ccc(-n2nc(C(=O)Nc3cc(OC)c(OC)c(OC)c3)c3ccccc3c2=O)c(OC)c1,-1.7%
8,O=C(COc1ccc(Cl)cc1Cl)N/N=C/c1ccccn1,8.65%
9,Cc1cnc(NC(=O)CSc2c(Cl)cccc2Cl)s1,24.3%
10,COc1ccc(/C=N/NS(=O)(=O)c2ccc(NC(C)=O)cc2)cc1,24.7%
11,COc1ccc(C=C(C#N)C#N)c(CSc2ccccn2)c1,-2.53%
12,CC(C)C(C)NC(=O)COc1nc2ccccc2nc1N(C)C1CCCCC1 (stereo not drawn),-16.3%
13,O=C(NCCc1ccc(Cl)cc1)c1cccc(N2CCCC2=O)c1,73.4% (active)
14,Cc1c(C(=O)Nc2ccccc2)sc2nc3n(c(=O)c12)CCCCC3,95.7% (active)
15,CC(=O)N1c2ccc(S(=O)(=O)N3CCCC(C(=O)Nc4cccc(F)c4)C3)cc2CC1C (stereo not drawn),-2.88%
16,COc1ccc(CN2CCN(Cc3ccc(OC)c(OC)c3OC)CC2)cc1,-4.07%
17,CCN(CC)CCn1c(/N=C/c2cc(Br)ccc2O)nc2ccccc21,26.3%
18,Cc1cccc(N(C)C(=O)c2cc(S(=O)(=O)N3CCCCC3)c[nH]2)c1,-6.21%
19,Cn1nnc(NC(=S)NC(=O)c2ccccc2)n1,64.6% (active)
20,Cc1cc(/C=C2/NC(=O)NC2=O)c(C)n1-c1cccnc1,44.4%
21,Cc1cc(NC(=O)CN2CCCCC2C)nc2c1c(=O)oc1ccccc12 (stereo not drawn),-0.755%
22,COCC1CCCN(C(=O)c2ccc3oc(C(C)C)nc3c2)C1 (stereo not drawn),13.8%
23,Cc1ccc(NC(=O)CN2CCc3ccccc3C2)cc1C,17%
24,Cc1ccc2c(=O)cc(C(=O)NCCc3ccc(S(N)(=O)=O)cc3)oc2c1C,3.06%
25,Cc1ccc(C)c(C(=O)N2CCC(n3nccc3NC(=O)C3CC3)CC2)c1,-24.8%
26,O=C(CSc1ccc(-c2cccs2)nn1)Nc1ccccc1F,32.3%

row,Structure (SMILES),inhibition
1,NNC(=O)c1cccc(COCC(F)(F)C(F)F)c1,-2.2%
2,CNC(=O)c1csc(-c2ccccc2)n1,25.9%
3,Cc1ccc(Sc2cc(C(=O)c3ccccc3C(=O)O)ccc2[N+](=O)[O-])cc1,1.21%
4,CC1CCCC(C)N1/N=C/c1ccccc1OC(F)F (stereo not drawn),-12.3%
5,CC(=O)Cn1cnc2c(cnn2-c2ccccc2)c1=O,34.2% (active)
6,O=C(c1cn(-c2ccccc2)nc1-c1cccnc1)N1CCCCC1,-13.3%
7,Cc1cc(C)c(OCC(=O)N(Cc2cccs2)C2CCS(=O)(=O)C2)c(C)c1 (stereo not drawn),12.7%
8,Cc1cc2cc(CNC(=O)c3cccs3)ccc2[nH]1,21.3% (active)
9,COc1ccc(-c2csc(NC(=O)COC(=O)Cc3ccc(Cl)cc3Cl)n2)cc1,64% (active)
10,O=C(NCc1ccc2c(c1)OCO2)c1ccc(Cl)s1,50.7%
11,c1ccc(CSCCc2ccncc2)cc1,-5.65%
12,COc1ccc(Cc2nc3ccc(C(=O)NCC4CCOCC4)cc3o2)cc1OC,37.2%
13,CC(=O)Nc1ccc(NC(=S)NC(=O)/C=C/c2ccccc2)cc1,5.78%
14,O=C(CNC(=O)c1cccnc1)N/N=C/c1cc(Br)c(O)c(Br)c1,-3.98%
15,COc1ccc(-n2ncc3c(SCC(=O)NNC(C)=O)ncnc32)cc1,25.6% (active)
16,Cc1ccc(NC(=O)Nc2ccc3oc(C)nc3c2)cc1,144% (active)
17,Cc1cc(C(=O)N/N=C/c2ccc(N3CCOCC3)cc2)c(C)o1,46.9%
18,COc1ccc(Cl)cc1NC(=O)CCS(=O)(=O)c1ccc(Br)cc1,-3.47%
19,COC(=O)c1cc(Cl)c(NC(=O)c2ccco2)cc1OC,29.6%
20,O=C(COc1ccc2oc3c(c2c1)CCCC3)Nc1ccccn1,57.2% (active)
21,O=S(=O)(Nc1ccc2cn[nH]c2c1)c1ccccc1,24%
22,COc1cc(C(=S)N2CCOCC2)ccc1O,-13.2%
23,COc1ccc(S(=O)(=O)N2CCN(c3ccc(F)cc3)CC2)cc1-c1noc(C)n1,-2.91%
24,Cc1occc1C(=O)Nc1cccc(Cn2cccn2)c1,39.7%
25,CN(Cc1cc2cc(F)ccc2[nH]1)Cc1nc(-c2cnccn2)no1,-4.61%
26,Cn1cccc1C(=O)N1CCc2ccccc2C1,36.9%

row,Structure (SMILES),inhibition
1,O=C(CNC(=O)c1ccc(F)cc1)c1ccccc1,90.2% (active)
2,O=C(OCc1ccc(-c2ccccc2)cc1)c1cccc(O)c1,80.8% (active)
3,Cc1[nH]c2ccccc2c1/C=N/NC(=O)CNC(=O)c1ccc2c(c1)OCO2,-14.9%
4,O=C(N/N=C/c1ccc([N+](=O)[O-])o1)c1cn(-c2ccccc2)nc1-c1ccc(F)cc1,8.71%
5,O=C(c1ccccc1)c1ccc(OCC(O)CN2CCCC2)cc1 (stereo not drawn),2.19%
6,COC(=O)c1ccc(NC(=O)Nc2ccc(C)cc2)cc1,46% (active)
7,CC(C)(C)NC(=O)Cn1cnc([N+](=O)[O-])n1,-6.78%
8,Cc1ccc(N2CCN(/N=C/c3cccs3)CC2)cc1,13.1%
9,Cc1cccc(NC(=O)CCN2CC(C)CC(C)C2)c1 (stereo not drawn),-6.03%
10,O=C(Cc1ccc(Cl)cc1)NC1CCS(=O)(=O)C1 (stereo not drawn),1.56%
11,COc1ccc(C(C)=O)cc1COc1ccc(Cl)c(C)c1,7.61%
12,COc1ccc(C2=NOC(COC(=O)c3ccc4ccccc4n3)C2)cc1 (stereo not drawn),22.8%
13,COc1ccc(/C=C(/NC(=O)c2ccc(C)cc2)c2nc3ccccc3[nH]2)cc1OC,-2.72%
14,O=C(NCc1ccc(F)cc1)C1CCN(C(=O)Nc2ccc(F)cc2)CC1,-9.53%
15,O=C(Nc1cccc(F)c1)c1coc(=O)c(Br)c1,-10.4%
16,CCCC(=O)Nc1ccc(Cl)c(NC(=O)c2ccc(Br)o2)c1,-13.8%
17,CCOC(=O)N1CCN(C(=O)C2CCN(S(=O)(=O)c3cc(Cl)ccc3OCC)CC2)CC1,-12.3%
18,COC(CNC(=O)c1ccc2c(c1)ncn2-c1cc(C)cc(C)c1)OC,4.27%
19,CN(Cc1ccc2nsnc2c1)Cc1nc(Cc2cccc(F)c2)no1,1.39%
20,CC(=O)c1ccc(N2CCN(C(=O)C3CCN(S(=O)(=O)c4ccc5c(c4)CC(C)N5C(=O)C4CC4)CC3)CC2)cc1 (stereo not drawn),22.9%
21,Cc1ccccc1NC(=O)CCOc1ccccc1,58% (active)
22,C/C(=N\NC(=O)COc1c(C)cccc1C)c1cccs1,23.6%
23,O=C(NCC(=O)N1CCC2(CC1)NCCc1[nH]cnc12)c1ccc(Br)cc1,-10%
24,Cc1ccc(S(=O)(=O)N(NC2=NS(=O)(=O)c3ccccc32)C(=O)c2ccccc2)cc1,-6.05%
25,Cc1[nH]c2ccccc2c1SCC(=O)Nc1nccs1,63.6% (active)
